In PubChem BioAssay (NCI):
Values joined by “and” are separate entries in the source; they are usually repeats but may differ in a detail not shown here. Equal entries are not always repeated. About 83,000 compounds went through this panel and 20% of them were active in at least one assay; those are over-represented in the sample as a whole.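 A percent growth of 40 corresponds to 60% growth inhibition; 0 means no net growth; -100 means all cells died. Active threshold: below 10.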 Active and inactive are the calls of the source.

Legend:
Assay in all cases: NCI-60 one-dose screen, 48 h (100 = growth as untreated, 0 = no growth, -100 = all killed)
[1] = test system: HCT-15 colon; conditions: 10 µM
[2] = test system: SNB-75 CNS; conditions: 10 µM
[3] = test system: SNB-19 CNS; conditions: 10 µM
[4] = test system: U251 CNS; conditions: 10 µM
[5] = test system: PC-3 prostate; conditions: 10 µM
[6] = test system: SK-MEL-5 melanoma; conditions: 10 µM
[7] = test system: UACC-62 melanoma
[8] = test system: LOX IMVI melanoma; conditions: 10 µM
[9] = test system: EKVX NSCLC; conditions: 10 µM
[10] = test system: SN12C renal; conditions: 10 µM
[11] = test system: UO-31 renal; conditions: 10 µM
[12] = test system: ACHN renal; conditions: 10 µM
[13] = test system: CAKI-1 renal; conditions: 10 µM
[14] = test system: A498 renal; conditions: 10 µM
[15] = test system: CCRF-CEM leukemia; conditions: 10 µM
[16] = test system: MOLT-4 leukemia; conditions: 10 µM unless noted
[17] = test system: TK-10 renal
[18] = test system: SR leukemia; conditions: 10 µM
[19] = test system: HT29 colon; conditions: 10 µM
[20] = test system: SK-MEL-2 melanoma; conditions: 10 µM

Measured: growth

CCOC(=O)[C@]1(Br)CC[C@@]1(Br)C(=O)OCC
inactive: [1] 89.2% | [2] 92.4% | [3] 106% | [4] 98.3% | [5] 97.3% | [6] 103% | [7]; 10 µM 77.9% | [8] 82.5% | [9] 99.5% | [10] 98.1% | [11] 61.5% | [12] 78.9% | [13] 90.3% | [14] 115% | [15] 99.8% | [16] 36.8%

O=C(O)c1ccccc1.[Ag]
inactive: [1] 110% | [2] 110% | [3] 105% | [4] 97% | [5] 86.8% | [6] 28.5% | [7]; 10 µM 105% | [8] 17% | [9] 103% | [10] 102% | [11] 103% | [17]; 10 µM 109% | [12] 111% | [13] 90.2% | [15] 15.4% | [16] 102% | [18] 102%

N#C/C(=C/N1C(=O)/C(=C/c2ccc([N+](=O)[O-])cc2)SC1=S)c1nc2ccccc2s1
inactive: [1] 95.6% | [2] 84.5% | [3] 86.4% | [4] 69.4% | [5] 79.7% | [6] 63.5% | [7]; 10 µM 70.1% | [8] 88% | [9] 82.3% | [10] 89.3% | [11] 64% | [17]; 10 µM 96.3% | [12] 86.5% | [13] 97% | [15] 84% | [16] 78.8% | [18] 73.8%
active: [14] 6.8%

COc1ccc2c(c1)[nH]c1c(/C=C/c3ccccc3)nccc12
inactive: [1] 43.9% | [2] 35.7% | [3] 76.5% | [4] 70.4% | [5] 42.5% | [6] 72.8% | [7]; 10 µM 78.9% | [8] 63.4% | [9] 62.2% | [10] 78.7% | [11] 25.7% | [17]; 10 µM 81.2% | [12] 61.1% | [13] 58.4% | [14] 71.2% | [15] 65% | [16] 48% | [18] 29.3%

CN(CC(=O)O)c1ccc(/C=C/c2ccnc3ccccc23)cc1
inactive: [1] 84.5% | [2] 90.3% | [3] 87.9% | [4] 80.3% | [5] 71.2% | [6] 93% | [7]; 10 µM 72.3% | [8] 94.8% | [9] 69.6% | [10] 85.2% | [11] 61.7% | [12] 89.1% | [13] 92.9% | [14] 97.1% | [15] 66.8% | [16] 34.4%

Cn1ncc2cc3c(Nc4ccc(Cl)cc4)cccc3nc21
inactive: [1] 88.1% | [2] 97.2% | [3] 99.3% | [4] 81.2% | [5] 79.8% | [6] 82.1% | [7]; 10 µM 98.6% | [8] 87% | [9] 76.7% | [10] 93.7% | [11] 62.5% | [12] 90.5% | [13] 88.6% | [14] 75.4% | [15] 95.5% | [16] 89% | [18] 84.8%

O=[N+]([O-])c1cc(S(=O)(=O)Nc2ccccc2)ccc1Cl
inactive: [1] 96.5% | [2] 69.3% | [3] 95.5% | [4] 100% | [5] 94.3% | [6] 92.8% | [7]; 10 µM 84.7% | [8] 77.6% | [9] 86.1% | [10] 95.7% | [11] 76.7% | [12] 94.2% | [13] 77.3% | [14] 96.8% | [15] 85.9% | [16] 89%

COc1ccc(C(C#N)=C2C=CC(=NO)C=C2)cc1
inactive: [1] 91.5% | [2] 91.6% | [3] 111% | [4] 53.9% | [5] 50.4% | [6] 80.3% | [7]; 10 µM 66.3% | [8] 59.5% | [9] 125% | [10] 95.8% | [11] 67% | [12] 78.5% | [13] 93.6% | [14] 114% | [15] 29.8% | [16] 58.4% | [18] 49.8%

CCC(=O)Oc1ccc(/C=N/NC(N)=S)nc1
active: [7]; 10 µM 7.95% | [12] 8.62% | [13] -2.02% | [15] -0.545%
inactive: [1] 65% | [2] 41% | [3] 72.7% | [4] 27.3% | [5] 54.1% | [6] 31% | [8] 18.1% | [9] 86.3% | [10] 32.5% | [11] 29.7% | [17]; 10 µM 86.3% | [14] 52% | [16] 10.8%

COc1ccc2oc(-c3ccc(Cl)cc3)c(N3CCN(C)CC3)c2c1
inactive: [1] 28.9% | [2] 18.3% | [3] 48.6% | [4] 20.1% | [9] 50.7% | [10] 37.2% | [14] 52.4% | [16] 12.5%
active: [19] -1.44% | [5] 4.07% | [6] -14.8% | [7]; 10 µM -52.6% | [8] -87.5% | [11] -5.46% | [12] 4.13% | [13] -11.6% | [15] -12.6%

O=c1[nH]cc(/C=N\Nc2ccccc2)c(=O)[nH]1
active: [7]; 10 µM 7.82%
inactive: [1] 41.1% | [2] 102% | [3] 103% | [4] 69.6% | [5] 52.1% | [6] 57.8% | [8] 45.8% | [9] 56.4% | [10] 68.7% | [11] 26% | [12] 40.3% | [13] 41.6% | [14] 87.5% | [15] 31.2% | [16] 49.6% | [18] 65.1%

O=C(CCc1ccccc1)ON1C(=S)C(c2ccccc2)(c2ccccc2)N=C1Sc1ccccc1
10.7% (inactive) and 0.462% (active): [7]; 100 µM
28.6% (inactive) and 7.58% (active): [17]; 100 µM

Clc1c(Cl)c(Cl)c2c(nnn2C2CCCO2)c1Cl (configuration not stated)
active: [7]; 100 µM -55.3% and -99.6%

COc1cc2c(cc1C[N+](C)(C)CSc1ccccc1)-c1ccccc1CC2
active: [7]; 100 µM -96.4% and -92.3%

CO[C@@]12[C@H](COC(N)=O)C3=C(C(=O)C(C)=C(N)C3=O)N1C[C@@H]1N[C@@H]12
active: [7]; 25 µM -83.6% and -100% | [17]; 25 µM -32.7% and -74.4%

O=C(CNS(=O)(=O)Cc1ccccc1)NNc1ccccc1
inactive: [1] 27.8% | [2] 76.8% | [3] 88.3% | [4] 82.7% | [5] 63.2% | [6] 47.5% | [7]; 10 µM 14.9% | [20] 97.1% | [9] 53.3% | [10] 75% | [11] 35.7% | [12] 36.7% | [13] 39.8% | [14] 108% | [15] 45.2% | [16] 35.4% | [18] 39.2%

CC1CCC2(C(=O)O)CCC3(C)C(=CCC4C5(C)CC(O)C(O)C(C)(CO)C5C(O)CC43C)C2C1C (configuration not stated)
inactive: [1] 112% | [2] 91.8% | [3] 98.7% | [4] 103% | [5] 97.5% | [7]; 10 µM 104% | [8] 107% | [9] 113% | [10] 96.1% | [11] 92.8% | [12] 116% | [13] 118% | [15] 88.5% | [16] 113% | [18] 105%
active: [6] 4.98%

Cc1c(-c2ccccc2)[nH]c2ccccc12
inactive: [1] 106% | [2] 89.9% | [3] 110% | [4] 106% | [5] 87.8% | [7]; 10 µM 96.3% | [8] 81.5% | [9] 104% | [10] 114% | [11] 90.4% | [12] 100% | [13] 91.5% | [14] 91.3% | [15] 95.1% | [16] 99.6% | [18] 102%

NCc1c(O)ccc2ccccc12
inactive: [1] 98.2% | [2] 73.5% | [4] 103% | [5] 84.9% | [6] 86.3% | [7]; 10 µM 95.4% | [8] 101% | [9] 106% | [10] 90.9% | [11] 81.3% | [12] 103% | [13] 74.3% | [14] 105% | [15] 93% | [16] 93.3% | [18] 87.8%

CN(C)CCNc1cccc2sc3ccc(O)cc3c(=O)c12
active: [13] 5.13%
inactive: [1] 26.9% | [2] 31.8% | [3] 57.4% | [5] 38.7% | [6] 44% | [7]; 10 µM 57.8% | [8] 18.3% | [10] 40.4% | [11] 20% | [12] 14.9% | [14] 92.5% | [16] 14.3%

C=C(C)[C@@H]1CCc2c(O)c(O)c(=O)cc(C)c2C1
active: [7]; 100 µM -52.3% and -85% | [17]; 100 µM -17% and -96.5%
